Screening results deposited in PubChem BioAssay by Broad Institute.
Rows were chosen to be rich in hits. Some 2.1% of all compounds tested hit in one or more screens of this group.
HIV Env fusion: blocks HIV Env-driven cell-cell fusion. HeLa-JRFL Env/CEM21 cell fusion, luciferase. inhibition, % at 12.3 µM. 1.1% of 360,000 active. AID 651610;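 active means mean replicate inhibition score of at least 50 and every replicate individually at or above 50; inconclusive means only one of the two criteria met; inactive means mean below 50 and not all replicates reaching 50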
PGC1a acetyl inh: lowers PGC1a acetylation signal in U2OS cells; AlphaScreen anti-acetyl-lysine; with virally co-expressed GCN5 acetyltransferase; 0.17% of 350,000 active; inhibition, % at 15.6 µM;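 active means every replicate shows inhibition of at least 40%; inconclusive means mean inhibition at least 40% but some replicate below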
MLL AF4-AF9 inh: inhibitors of human MLL-AF4/AF9 interaction; 0.47% of 350,000 active; AlphaScreen, biotin-AF4 peptide binding to FLAG-AF9; P42568; AID 651704; inhibition, % at 10 µM;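 active means every replicate reaching a set inhibition limit, whatever the replicate mean, cut at about 25% in these data; inconclusive means mean inhibition reaches that limit but some replicates miss it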
GSIS activator: GLuc luminescence reporter in INS-1E cells, primary screen for activators of glucose-dependent secretion of insulin; INS-1E GLuc reporter insulin secretion, 2-3 h; activation, % at 16.6 µM; 0.61% of 370,000 active; AID 743287;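 active means lowest replicate activation of at least 40%, so every replicate reaches that level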
NSD2 inh: inhibitors of human histone methyltransferase NSD2; O96028; NSD2 peptide methylation, AlphaScreen, 120 min; inhibition, % at 12.5 µM; 0.54% of 310,000 active; in the data active means inhibition above about 50%
Target sequence (O96028 whole entry, looked up): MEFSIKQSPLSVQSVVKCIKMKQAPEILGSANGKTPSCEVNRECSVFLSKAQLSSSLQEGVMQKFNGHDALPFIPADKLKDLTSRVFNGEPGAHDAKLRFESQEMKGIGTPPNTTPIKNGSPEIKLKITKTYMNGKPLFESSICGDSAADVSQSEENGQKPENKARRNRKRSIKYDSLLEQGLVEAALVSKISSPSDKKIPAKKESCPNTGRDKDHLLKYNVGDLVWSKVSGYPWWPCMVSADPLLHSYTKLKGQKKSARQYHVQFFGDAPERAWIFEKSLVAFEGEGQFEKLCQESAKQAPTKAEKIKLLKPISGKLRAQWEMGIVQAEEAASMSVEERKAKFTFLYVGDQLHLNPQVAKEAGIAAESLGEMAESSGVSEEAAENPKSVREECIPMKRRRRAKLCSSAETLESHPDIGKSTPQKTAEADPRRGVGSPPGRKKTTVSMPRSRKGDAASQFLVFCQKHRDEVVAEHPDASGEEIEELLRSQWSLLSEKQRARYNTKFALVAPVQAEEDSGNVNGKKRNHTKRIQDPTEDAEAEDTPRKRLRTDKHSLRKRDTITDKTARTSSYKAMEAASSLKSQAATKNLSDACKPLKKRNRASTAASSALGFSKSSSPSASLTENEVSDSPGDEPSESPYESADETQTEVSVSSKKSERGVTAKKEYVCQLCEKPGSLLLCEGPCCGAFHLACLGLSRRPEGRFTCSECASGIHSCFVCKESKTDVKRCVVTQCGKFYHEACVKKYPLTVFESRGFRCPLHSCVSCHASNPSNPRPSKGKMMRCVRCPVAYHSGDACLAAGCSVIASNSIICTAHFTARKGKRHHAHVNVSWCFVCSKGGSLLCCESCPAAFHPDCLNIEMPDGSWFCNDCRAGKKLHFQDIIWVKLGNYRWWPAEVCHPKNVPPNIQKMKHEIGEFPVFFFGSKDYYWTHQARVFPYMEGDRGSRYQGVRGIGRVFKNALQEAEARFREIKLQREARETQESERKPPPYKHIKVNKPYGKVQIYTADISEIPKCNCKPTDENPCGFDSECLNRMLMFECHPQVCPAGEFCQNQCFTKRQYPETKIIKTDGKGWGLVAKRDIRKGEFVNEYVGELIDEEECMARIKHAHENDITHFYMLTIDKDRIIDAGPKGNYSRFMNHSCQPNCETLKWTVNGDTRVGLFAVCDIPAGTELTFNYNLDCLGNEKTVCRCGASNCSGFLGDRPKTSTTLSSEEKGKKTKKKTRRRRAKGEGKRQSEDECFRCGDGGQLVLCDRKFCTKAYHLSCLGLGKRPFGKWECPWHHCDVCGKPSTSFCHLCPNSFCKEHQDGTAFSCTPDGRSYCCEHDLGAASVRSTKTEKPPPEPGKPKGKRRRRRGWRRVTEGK
Each line names hits and unclear results; the compound was inactive in the other large screens; [ ] = dose if it differs, or a comment.

COc1cc(C=c2c3ccccc3n3c2cc(-c2ccccc2)[n+]3C)cc(OC)c1OC	MLL AF4-AF9 inh 29 (no result: PGC1a acetyl inh, NSD2 inh)
Cc1nn(Cc2c(F)c(F)c(F)c(F)c2F)c(C)c1NC(=O)c1ccc(COc2ccc(Cl)cc2Cl)o1	HIV Env fusion 68 (no result: PGC1a acetyl inh, MLL AF4-AF9 inh)
CCn1c(=O)n(CC(=O)NCc2ccco2)c(=O)c2ccccc21	none (no result: HIV Env fusion, MLL AF4-AF9 inh, GSIS activator)
O=C(Nc1nc(-c2ccccc2)cs1)C1CCCN(S(=O)(=O)c2ccccc2)C1 (stereo not given)	HIV Env fusion 96.6 (no result: MLL AF4-AF9 inh)
CNC(=O)N(O)C1N(/N=C/c2ccccc2O)C(=S)SC1(C)C (stereo not given)	none
CCOc1ccc(N2CC(C(=O)Nc3ccc(S(=O)(=O)N4CCCC4)cc3)CC2=O)cc1 (stereo not given)	none (no result: PGC1a acetyl inh)
O=C1CCCc2[nH]c3cccc(/C(=C/c4ccccc4)c4ccccc4)c3c21	HIV Env fusion 70 (no result: NSD2 inh)
O=C(c1ccccc1F)N1CCCC(N2CCN(Cc3ccc4c(c3)OCO4)CC2)C1 (stereo not given)	GSIS activator 47
CCNc1nc(NCC)n2c(SCC(=O)Nc3ccccc3OC(F)F)nnc2n1	none
CCN(CC(=O)Nc1ccc(NC(C)=O)cc1)C(=O)/C=C/c1cn(Cc2ccccc2)nc1-c1cccnc1	none
O=C(C[C@H]1C[C@H]2c3cc(NS(=O)(=O)c4ccc(F)cc4)ccc3O[C@H]2[C@@H](CO)O1)NCc1ccccc1F	HIV Env fusion 83[16.7 µM] (no result: NSD2 inh)
Cn1c(=S)[nH]c2cccnc21	none (no result: HIV Env fusion, MLL AF4-AF9 inh, GSIS activator)
CCN(CC)S(=O)(=O)c1ccc(N2CCCC2)c(NC(=O)Cc2ccc(OC)cc2)c1	none
CCOC(=O)[C@]12CCC=C1N(CCC1=CCCCC1)C(=O)[C@H](CC(=O)NCCCN1CCCC1=O)C2	HIV Env fusion inconclusive (no result: PGC1a acetyl inh, NSD2 inh)
C[C@H]1CN([C@@H](C)CO)C(=O)Cc2cc(NC(=O)Nc3cccc4ccccc34)ccc2O[C@H]1CN(C)S(=O)(=O)c1ccc(Cl)cc1	HIV Env fusion 62.2[16.7 µM] (no result: NSD2 inh)
Clc1ccc2c(NCCNC3CCCCC3)ccnc2c1	none (no result: PGC1a acetyl inh, NSD2 inh)
O=C1NC(=O)C(CC(=O)N(Cc2cccs2)C2(C(=O)NC3CCCC3)CCCCC2)N1 (stereo not given)	none (no result: HIV Env fusion, PGC1a acetyl inh, MLL AF4-AF9 inh)
COc1ccc(CCCCCCOCc2ccccc2)cc1	none (no result: NSD2 inh)
COc1ccc(-c2onc(C)c2-c2ccc(C(=O)OC(C)C)o2)c(O)c1	PGC1a acetyl inh 74 (no result: HIV Env fusion, GSIS activator)
CCCNC(=O)C[C@@H]1C[C@H]2c3cc(NC(=O)c4cccnc4)ccc3O[C@H]2[C@H](CO)O1	HIV Env fusion 71.1[16.7 µM] (no result: MLL AF4-AF9 inh, NSD2 inh)
Cc1nn(CCCC(=O)Nc2nccs2)c(C)c1[N+](=O)[O-]	none (no result: GSIS activator)
CC(NC(=O)C1CCCN1S(=O)(=O)c1ccc2c(c1)n(C)c(=O)c(=O)n2C)c1ccccc1 (stereo not given)	GSIS activator 54
O=C(C[C@H]1C[C@H]2c3cc(NC(=O)C4CCC4)ccc3O[C@H]2[C@@H](CO)O1)NCc1ccc2c(c1)OCO2	HIV Env fusion 77.8[16.7 µM] (no result: NSD2 inh)
Cc1c(NC(=S)NC(=O)c2sc3ccccc3c2Cl)cccc1C(=O)O	GSIS activator 62.7 (no result: PGC1a acetyl inh)
COc1ccccc1S(=O)(=O)n1cc(Cc2ccccc2)c(N)n1	HIV Env fusion 79 (no result: MLL AF4-AF9 inh, GSIS activator, NSD2 inh)
COc1ccc(S(=O)(=O)N2CCC3(CC2)CN(C(=O)CN(C)C)[C@H](CO)c2c3c3ccc(OC)cc3n2C)cc1	MLL AF4-AF9 inh 33 (no result: HIV Env fusion, NSD2 inh)
COc1ccc(C(=O)N/N=C/c2sc(N3CCOCC3)nc2-c2ccccc2)cc1OC	MLL AF4-AF9 inh 26.9
Cc1ccc(S(=O)(=O)N(C)C[C@H]2Oc3ccc(NC(=O)Nc4cccc5ccccc45)cc3C(=O)N([C@H](C)CO)C[C@@H]2C)cc1	HIV Env fusion 65.5[16.7 µM] (no result: MLL AF4-AF9 inh, NSD2 inh)
Cc1noc(C)c1S(=O)(=O)N(C)C[C@@H]1Oc2ccc(NC(=O)Nc3ccccc3)cc2CC(=O)N([C@@H](C)CO)C[C@@H]1C	HIV Env fusion 85[16.7 µM] (no result: MLL AF4-AF9 inh, NSD2 inh)
CC1=NN(c2ccc(C)c(C)c2)C(=O)/C1=C\C=C\c1ccc([N+](=O)[O-])o1	PGC1a acetyl inh 59
Cc1nn(-c2ccccc2)c(N2CCCC2)c1/C=N/NC(=S)Nc1cc(C(F)(F)F)ccc1Cl	none (no result: HIV Env fusion, MLL AF4-AF9 inh)
CSc1cnc2c(=O)n(C)c(=O)[nH]c2n1	none (no result: PGC1a acetyl inh)
CCOc1ccc(CCNC(=O)c2ccc(CNS(=O)(=O)c3ccccc3)cc2)cc1OCC	none (no result: MLL AF4-AF9 inh)
CN1C(=O)c2cc(NC(=O)C3CC3)ccc2OC[C@@H]2O[C@@H](CC(=O)NCCN3CCCC3)CC[C@@H]21	none (no result: HIV Env fusion, NSD2 inh)
O=C(O)C(Cc1ccc(O)cc1)N1C(=O)c2ccccc2C1=O (stereo not given)	GSIS activator 48.1
CCOC(=O)C1=C(C)NC(=O)NC1c1ccc(N2CCC(c3ccccc3)=N2)cc1 (stereo not given)	none (no result: MLL AF4-AF9 inh)
C[C@H]1CN([C@@H](C)CO)C(=O)c2cc(NC(=O)CCN3CCOCC3)ccc2O[C@H]1CN(C)C(=O)Nc1cccc2ccccc12	none (no result: NSD2 inh)
COc1ccc(COCC(CC(C)C)N2CCN(C(=O)c3cccc(C(F)(F)F)c3)CCC2=O)cc1 (stereo not given)	none (no result: NSD2 inh)
COc1cc2cc(CCO)oc(=O)c2cc1OC	HIV Env fusion 65 (no result: NSD2 inh)
C[C@@H]1CN([C@H](C)CO)C(=O)c2cccc(NS(=O)(=O)c3cn(C)cn3)c2O[C@H]1CN(C)C(=O)Nc1ccc(F)cc1	HIV Env fusion 73[16.7 µM] (no result: NSD2 inh)
COCCNC(=O)C1(C)CCCN(Cc2cc(-c3ccccc3)n(C)n2)C1 (stereo not given)	none (no result: PGC1a acetyl inh)
COc1ccc(NC(=O)Nc2ccc3c(c2)C(=O)N([C@@H](C)CO)C[C@H](C)[C@H](CN(C)Cc2ccccc2)OCCCC[C@H](C)O3)cc1	HIV Env fusion 86.0[16.7 µM] (no result: NSD2 inh)
COC(=O)C1=C(C)NC(=O)/C1=C\c1cc(C)n(-c2ccccc2)c1C	none
COc1ccc(CNCCC(c2ccccc2)c2ccc3c(c2)OCO3)cc1 (stereo not given)	MLL AF4-AF9 inh 25 (no result: HIV Env fusion)
Cc1ccc(-c2noc(CSc3nnc(-c4ccncc4)n3-c3ccc(C)cc3)n2)cc1	none (no result: MLL AF4-AF9 inh)
